# Measurements from paper PMC11062922 (Nature Chemical Biology, 2023).
# Where two headings read alike, the source gives them in different places.
# Key:
# Design in all cases: species or system human, MV4-11 + K-562 + COLO205 + SK-N-BE2 + OVCAR-8
# DDR1 = settings: read-out: apparent Kd, n = 1
# IKBKE = settings: read-out: apparent Kd, n = 1
# LYN = settings: read-out: apparent Kd, compound concentrations: 100 nM and 1000 nM (sheet 'Samples'), n = 1
# MAP2K5 = settings: read-out: apparent Kd, n = 1
# MAP4K5 = settings: read-out: apparent Kd, compound concentrations: 100 nM and 1000 nM (sheet 'Samples'), n = 1
# RPS6KA1 = settings: read-out: apparent Kd, n = 1
# SLK = settings: read-out: apparent Kd, n = 1
# SYK = settings: read-out: apparent Kd, n = 1
# ATR = settings: read-out: apparent Kd, compound concentrations: 100 nM and 1000 nM (sheet 'Samples'), n = 1
# EPHB3 = settings: read-out: apparent Kd, compound concentrations: 100 nM and 1000 nM (sheet 'Samples'), n = 1
# FRK = settings: read-out: apparent Kd, compound concentrations: 100 nM and 1000 nM (sheet 'Samples'), n = 1
# RIPK2 = settings: read-out: apparent Kd, compound concentrations: 100 nM and 1000 nM (sheet 'Samples'), n = 1
# MAPKAPK2 = settings: read-out: apparent Kd, compound concentrations: 100 nM and 1000 nM (sheet 'Samples'), n = 1
# AKT1 = settings: read-out: apparent Kd, compound concentrations: 100 nM and 1000 nM (sheet 'Samples'), n = 1
# CSNK1G1 = settings: read-out: apparent Kd; compound concentrations: 100 nM and 1000 nM (sheet 'Samples'), CATDS: 5.3431605837735603E-3; n = 1
# PIK3C3 = settings: read-out: apparent Kd, n = 1
# PIM2 = settings: read-out: apparent Kd; compound concentrations: 100 nM and 1000 nM (sheet 'Samples'), CATDS: 4.10108684490637E-3; n = 1
# STK11 = settings: read-out: apparent Kd, compound concentrations: 100 nM and 1000 nM (sheet 'Samples'), n = 1
# TGFBR1 = settings: read-out: apparent Kd, n = 1
# TP53RK = settings: read-out: apparent Kd, compound concentrations: 100 nM and 1000 nM (sheet 'Samples'), n = 1
# [1] = compound concentrations:100 nM and 1000 nM (sheet 'Samples')
compound,measurement,setting,value
COc1ccc(Nc2ncc(C#N)c(Nc3ccccc3C(N)=O)n2)cc1N1CCN(C)CC1.Cl [GSK1558669A],potency estimated from few doses,"DDR1; compound concentrations: 100 nM and 1000 nM (sheet 'Samples'), CATDS: 8.5132006877523293E-3",319 nM
same,potency estimated from few doses,"IKBKE; compound concentrations: 100 nM and 1000 nM (sheet 'Samples'), CATDS: 7.4158435365071704E-3",548 nM
same,potency estimated from few doses,LYN; CATDS: 6.9772111779179699E-3,724 nM
same,potency estimated from few doses,"MAP2K5; compound concentrations: 100 nM and 1000 nM (sheet 'Samples'), CATDS: 8.5242635319968205E-3",318 nM
same,potency estimated from few doses,MAP4K5; CATDS: 7.4217938627351198E-3,546 nM
same,potency estimated from few doses,"RPS6KA1; compound concentrations: 100 nM and 1000 nM (sheet 'Samples'), CATDS: 1.0869541528388701E-2",148 nM
same,potency estimated from few doses,"SLK; compound concentrations: 100 nM and 1000 nM (sheet 'Samples'), CATDS: 1.35175429318502E-2",84.7 nM
same,potency estimated from few doses,"SYK; compound concentrations: 100 nM and 1000 nM (sheet 'Samples'), CATDS: 6.16985372159695E-3",1440 nM
Clc1cc(Cl)cc(Nc2ccnc(Nc3cc(Cl)cc(Cl)c3)n2)c1 [GSK175726A],potency estimated from few doses,ATR; CATDS: 1.4419933534352201E-2,267 nM
same,potency estimated from few doses,EPHB3; CATDS: 8.8361902766531698E-3,1370 nM
same,potency estimated from few doses,FRK; CATDS: 1.3675373024535401E-2,305 nM
same,potency estimated from few doses,LYN; CATDS: 1.7701594212269099E-2,169 nM
same,potency estimated from few doses,RIPK2; CATDS: 1.18071418274956E-2,457 nM
CCOC(=O)N1CCC(n2cnc(-c3ccc(F)cc3)c2-c2ccnc(N)n2)CC1 [SB-219952],potency estimated from few doses,"DDR1; compound concentrations: 100 nM and 1000 nM (sheet 'Samples'), CATDS: 1.23341339187386E-2",531 nM
same,potency estimated from few doses,EPHB3; CATDS: 9.5797280308489805E-3,971 nM
same,potency estimated from few doses,FRK; CATDS: 9.3147950048740498E-3,1050 nM
same,potency estimated from few doses,MAPKAPK2; CATDS: 4.5642459422858099E-2,60.7 nM
same,potency estimated from few doses,RIPK2; CATDS: 1.44232329790909E-2,387 nM
Cl.Nc1c(C(=O)c2cccc(C#CCN3CCCCC3)c2)cnn1-c1ccc(F)cc1 [RO1154461-001],potency estimated from few doses,EPHB3; CATDS: 1.0883176780773701E-2,1390 nM
same,potency estimated from few doses,FRK; CATDS: 1.2851217136808301E-2,829 nM
same,potency estimated from few doses,RIPK2; CATDS: 1.2186963927709901E-2,966 nM
O=C1N=C(NCCc2ccc(Cl)cc2)S/C1=C\c1ccc2ncccc2c1 [RO4498479-000],potency estimated from few doses,"DDR1; compound concentrations: 100 nM and 1000 nM (sheet 'Samples'), CATDS: 7.1142371440619002E-3",1530 nM
same,potency estimated from few doses,EPHB3; CATDS: 7.7760925850710602E-3,1110 nM
same,potency estimated from few doses,FRK; CATDS: 1.0205973298365501E-2,530 nM
same,potency estimated from few doses,LYN; CATDS: 9.5944426584782493E-3,613 nM
same,potency estimated from few doses,RIPK2; CATDS: 1.0901360132345101E-2,458 nM
same,potency estimated from few doses,"RPS6KA1; compound concentrations: 100 nM and 1000 nM (sheet 'Samples'), CATDS: 6.6850452112440202E-3",2010 nM
Cc1ccc(Nc2ccnc(Nc3ccc4c(c3)CS(=O)(=O)C4)n2)cc1O.Cl [GW579362A],potency estimated from few doses,RIPK2; CATDS: 5.8804795040806997E-2,261 nM
Cn1ncc2c(N)ncnc21 [SKF-18267],potency estimated from few doses,AKT1; CATDS: 4.8125130234568303E-3,879 nM
same,potency estimated from few doses,ATR; CATDS: 6.4256483449106902E-3,516 nM
same,potency estimated from few doses,CSNK1G1,716 nM
same,potency estimated from few doses,"DDR1; compound concentrations: 100 nM and 1000 nM (sheet 'Samples'), CATDS: 4.82198778497934E-3",876 nM
same,potency estimated from few doses,EPHB3; CATDS: 3.3263666790724102E-3,2290 nM
same,potency estimated from few doses,FRK; CATDS: 7.1234836872725703E-3,436 nM
same,potency estimated from few doses,"IKBKE; compound concentrations: 100 nM and 1000 nM (sheet 'Samples'), CATDS: 4.4054249402622498E-3",1060 nM
same,potency estimated from few doses,LYN; CATDS: 5.9641678427723097E-3,586 nM
same,potency estimated from few doses,"MAP2K5; compound concentrations: 100 nM and 1000 nM (sheet 'Samples'), CATDS: 4.1093022417344298E-3",1250 nM
same,potency estimated from few doses,MAP4K5; CATDS: 3.7006195337176699E-3,1650 nM
same,potency estimated from few doses,MAPKAPK2; CATDS: 4.1039976146892603E-3,1250 nM
same,potency estimated from few doses,"PIK3C3; compound concentrations: 100 nM and 1000 nM (sheet 'Samples'), CATDS: 6.1778157574045199E-3",552 nM
same,potency estimated from few doses,PIM2,1260 nM
same,potency estimated from few doses,"RPS6KA1; compound concentrations: 100 nM and 1000 nM (sheet 'Samples'), CATDS: 4.0621123256608799E-3",1290 nM
same,potency estimated from few doses,"SLK; compound concentrations: 100 nM and 1000 nM (sheet 'Samples'), CATDS: 4.0721330084515098E-3",1280 nM
same,potency estimated from few doses,STK11; CATDS: 3.27350856558018E-3,2430 nM
same,potency estimated from few doses,"SYK; compound concentrations: 100 nM and 1000 nM (sheet 'Samples'), CATDS: 5.7016392995471003E-3",635 nM
same,potency estimated from few doses,"TGFBR1; compound concentrations: 100 nM and 1000 nM (sheet 'Samples'), CATDS: 5.0317884305657503E-3",804 nM
same,potency estimated from few doses,TP53RK; CATDS: 3.61485371112703E-3,1760 nM
Cc1cccc(Nc2nc(N[C@H]3CCCC[C@H]3N)ncc2C(N)=O)c1.Cl [GSK986310C],potency estimated from few doses,SYK; [1],79.7 nM
COc1cccc2c(-c3ccncc3)c(-c3ccc(F)cc3)nn12 [GW468513X],potency estimated from few doses,MAPKAPK2; CATDS: 0.11200666699730499,80.6 nM
same,potency estimated from few doses,"TGFBR1; compound concentrations: 100 nM and 1000 nM (sheet 'Samples'), CATDS: 4.1244315663660498E-2",1080 nM
CCn1c(-c2nonc2N)nc2c(-c3ccccc3)ncc(OCCCN)c21.CCn1c(-c2nonc2N)nc2c(-c3ccccc3)ncc(OCCCN)c21.O=C(O)C(F)(F)F.O=C(O)C(F)(F)F [GSK260205A],potency estimated from few doses,AKT1; CATDS: 6.9127027959846404E-2,157 nM
same,potency estimated from few doses,MAPKAPK2; CATDS: 0.102958619201112,74.4 nM
Fc1ccc(-c2c(-c3ccncc3)[nH]c3cccnc23)cc1 [RO1153853-000],potency estimated from few doses,MAPKAPK2; CATDS: 8.5753103075807094E-2,373 nM
same,potency estimated from few doses,RIPK2; CATDS: 7.5197956220231496E-2,498 nM
same,potency estimated from few doses,"TGFBR1; compound concentrations: 100 nM and 1000 nM (sheet 'Samples'), CATDS: 5.3195917052411702E-2",1310 nM
CNC(=O)c1ccccc1Nc1nc(Nc2ccc(N3CCOCC3)cc2)ncc1Cl.Cl [GSK1576028A],potency estimated from few doses,IKBKE; [1],1540 nM
same,potency estimated from few doses,RPS6KA1; [1],683 nM
same,potency estimated from few doses,SLK; [1],1120 nM
same,potency estimated from few doses,TGFBR1; [1],780 nM
Cc1cccc2c(-c3ccncn3)c(-c3ccc(F)cc3)nn12 [GW515532X],potency estimated from few doses,MAPKAPK2; CATDS: 0.245203674473806,1400 nM
CC(C)N1CCC(n2cnc(-c3ccc(F)cc3)c2-c2ccnc(N)n2)CC1 [SB-223132],potency estimated from few doses,DDR1; [1],928 nM
CONC1=NC(=O)/C(=C/c2ccc3ncccc3c2)S1 [RO4613269-000],potency estimated from few doses,TP53RK; CATDS: 0.12819898124354101,2200 nM
CN1C[C@@H]2Cn3c(c(C4=C(c5cn(C)c6ccccc56)C(=O)NC4=O)c4ccccc43)C[C@H]2C1.Cl [RO0320234-001],potency estimated from few doses,DDR1; [1],1520 nM
Cl.ON=C1CCc2cc(-c3nc(C4CCNCC4)[nH]c3-c3ccncc3)ccc21 [SB-614067-R],potency estimated from few doses,TGFBR1; [1],1170 nM
CNCC#Cc1c(F)ccc2c1/C(=C/c1[nH]ccc1OC)C(=O)N2.Cl [RO0281601-001],potency estimated from few doses,STK11; CATDS: 2.1927929235579201E-2,1930 nM
Cc1cccc(Nc2nc(N[C@H]3CCNC3)ncc2C(N)=O)c1.Cl [GSK2197149A],potency estimated from few doses,MAP2K5; [1],1170 nM
same,potency estimated from few doses,PIK3C3; [1],1110 nM
